Measured values as given in PubChem BioAssay (Tox21).
Results filed as inconclusive are left out. Calls of active or inactive are those of the source. Unless noted, the call rests on the fitted dose curve; in most records, active means well fitted curve in the direction sought with a large enough effect in the repeat runs; inconclusive means weak or mixed curves; inactive means no such curve, though single readings can be large; an effect the other way counts as inactive or inconclusive.

Key:
[1] = qHTS assay to test for compound auto fluorescence at 535 nm (green) in HEK293 cells (AID 720680)
[2] = qHTS assay to test for compound auto fluorescence at 460 nm (blue) in HEK293 cell free culture (AID 720681)
Outline: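 Compounds were added to cell-free DMEM with 10% FBS and fluorescence read directly. The blue channel used 405 nm excitation and 460 nm emission, with triamterene as the reference fluorophore.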

[3] = qHTS assay to test for compound auto fluorescence at 590 nm (red) in HEK293 cell free culture (AID 720683)
Outline: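 Cell-free wells of DMEM with 10% FBS received compound, and intrinsic fluorescence was read at excitation/emission 540/590 nm. Values expressed as equivalence to Rose Bengal sodium.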

[4] = qHTS assay to test for compound auto fluorescence at 590 nm (red) in HepG2 cell free culture (AID 720684)
Outline: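 Compounds are added to culture medium (MEM, 10% FBS) lacking cells, then fluorescence is read at excitation 540 nm, emission 590 nm, with Rose Bengal sodium as the equivalency standard.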

[5] = qHTS assay to test for compound auto fluorescence at 460 nm (blue) in HepG2 cell free culture (AID 720685)
Outline: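 Compound (23 nL) or DMSO pinned into cell-free MEM with 10% FBS; blue fluorescence read at 405/460 nm excitation/emission, expressed as auto-fluorescence equivalency to triamterene.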

[6] = qHTS assay to test for compound auto fluorescence at 535 nm (green) in HepG2 cell free culture (AID 720686)
[7] = qHTS assay to test for compound auto fluorescence at 460 nm (blue) in HepG2 cells (AID 720687)
Outline: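 HepG2 cells in MEM with 10% FBS, attached overnight at 37 C, were exposed to compound or DMSO for 1 hr at 37 C, 5% CO2. Blue fluorescence was read at 405/460 nm, with triamterene as reference fluorophore.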

[8] = target: Glucocorticoid receptor (Homo sapiens) (UniProt P04150); test: qHTS assay to identify small molecule agonists of the glucocorticoid receptor (GR) signaling pathway (AID 720691; active means well fitted activation curve with a large enough effect in the signal ratio in the repeat runs, not every such curve was filed as active; the % refers to the signal ratio)
Outline: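 qHTS in GR-bla HeLa cells: 4 h settling at 37 C/5% CO2, 18 h compound incubation at 37 C, 2 h LiveBLAzer B/G FRET substrate at room temperature, fluorescence intensity measured.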

[9] = target: Glucocorticoid receptor (Homo sapiens) (UniProt P04150); test: qHTS assay to identify small molecule antagonists of the glucocorticoid receptor (GR) signaling pathway (AID 720692; active means well fitted inhibition curve with a large enough effect in the signal ratio in the repeat runs, not every such curve was filed as active; the % refers to the signal ratio)
Outline: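 Inhibition of glucocorticoid signalling is measured in HeLa cells with a GRE-controlled beta-lactamase reporter; cells are co-treated with compound and 5 nM dexamethasone (final) for 18 h before FRET substrate readout.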

[10] = qHTS assay to identify small molecule antagonists of the glucocorticoid receptor (GR) signaling pathway - cell viability counter screen (AID 720693); further: nearly all actives have a fitted effect of over 55% in size
[11] = qHTS assay for identifying genotoxic compounds that show differential cytotoxicity against isogenic chicken DT40 cell lines with known DNA damage response pathways - wild type cell line (AID 743012); further: nearly all actives have a fitted effect of over 60% in size
Outline: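 First, wild type DT40 cells were plated at 300 per well and equilibrated about 0.5 h at 37 C/5% CO2. Next, compounds in DMSO were added and exposure lasted 40 h. Finally, CellTiter-Glo was added for 30 min at room temperature and luminescence recorded.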

[12] = qHTS assay for identifying genotoxic compounds that show differential cytotoxicity against isogenic chicken DT40 cell lines with known DNA damage response pathways - Rad54/Ku70 mutant cell line (AID 743015); further: nearly all actives have a fitted effect of over 60% in size
[13] = qHTS assay to identify small molecule antagonists of the androgen receptor (AR) signaling pathway - cell viability counter screen (AID 743033; further: nearly all actives have a fitted effect of over 45% in size)
[14] = qHTS assay to identify small molecule antagonists of the androgen receptor (AR) signaling pathway using the MDA cell line - cell viability counter screen (AID 743041; further: nearly all actives have a fitted effect of over 45% in size)
Outline: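 Same-well cytotoxicity was assessed by CellTiter-Fluor in MDA-kb2 AR-luc cells after 16 h of compound treatment under R1881 agonism.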

[15] = qHTS assay to test for compound auto fluorescence at 535 nm (green) in HEK293 cell free culture (AID 720682)
Outline: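 Intrinsic compound fluorescence is measured in culture medium containing 10% FBS, with excitation at 485 nm and detection at 535 nm, referenced to fluorescein.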

[16] = qHTS assay for identifying genotoxic compounds that show differential cytotoxicity against isogenic chicken DT40 cell lines with known DNA damage response pathways - Rev3 mutant cell line (AID 743014); further: nearly all actives have a fitted effect of over 55% in size
[17] = target: Androgen receptor (Homo sapiens) (UniProt P10275); test: qHTS assay to identify small molecule agonists of the androgen receptor (AR) signaling pathway (AID 743036; active means well fitted activation curve with a large enough effect in the signal ratio in the repeat runs, with a control signal flat, not every such curve was filed as active; the % refers to the signal ratio)
Outline: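 Agonist activity was scored by beta-lactamase reporter fluorescence in stably transfected HEK293 cells exposed to compounds for 16 h at 37C and 5% CO2. Substrate loading took 2 h at room temperature.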

[18] = target: Androgen receptor (Homo sapiens) (UniProt P10275); test: qHTS assay to identify small molecule agonists of the androgen receptor (AR) signaling pathway using the MDA cell line (AID 743040; further: nearly all actives have a fitted effect of over 20% in size)
Outline: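 Human breast carcinoma MDA-kb2 reporter cells (MMTV-luc, AR/GR elements) were treated for 16 h at 37C in 0% CO2 following a 5 h settling period. Signal was quantified by ONE-Glo luminescence.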

[19] = target: Androgen receptor (Homo sapiens) (UniProt P10275); test: qHTS assay to identify small molecule antagonists of the androgen receptor (AR) signaling pathway using the MDA cell line (AID 743042; further: nearly all actives have a fitted effect of over 55% in size)
Outline: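 MDA-kb2 breast carcinoma cells carrying MMTV-luciferase (AR/GR responsive) were co-treated with compounds and the agonist R1881 for 16 h at 37C. Inhibition read as ONE-Glo luminescence; CellTiter-Fluor fluorescence measured in parallel for cytotoxicity.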

Measured: Potency

Chain of Glucocorticoid receptor (Homo sapiens) (P04150 whole entry, looked up): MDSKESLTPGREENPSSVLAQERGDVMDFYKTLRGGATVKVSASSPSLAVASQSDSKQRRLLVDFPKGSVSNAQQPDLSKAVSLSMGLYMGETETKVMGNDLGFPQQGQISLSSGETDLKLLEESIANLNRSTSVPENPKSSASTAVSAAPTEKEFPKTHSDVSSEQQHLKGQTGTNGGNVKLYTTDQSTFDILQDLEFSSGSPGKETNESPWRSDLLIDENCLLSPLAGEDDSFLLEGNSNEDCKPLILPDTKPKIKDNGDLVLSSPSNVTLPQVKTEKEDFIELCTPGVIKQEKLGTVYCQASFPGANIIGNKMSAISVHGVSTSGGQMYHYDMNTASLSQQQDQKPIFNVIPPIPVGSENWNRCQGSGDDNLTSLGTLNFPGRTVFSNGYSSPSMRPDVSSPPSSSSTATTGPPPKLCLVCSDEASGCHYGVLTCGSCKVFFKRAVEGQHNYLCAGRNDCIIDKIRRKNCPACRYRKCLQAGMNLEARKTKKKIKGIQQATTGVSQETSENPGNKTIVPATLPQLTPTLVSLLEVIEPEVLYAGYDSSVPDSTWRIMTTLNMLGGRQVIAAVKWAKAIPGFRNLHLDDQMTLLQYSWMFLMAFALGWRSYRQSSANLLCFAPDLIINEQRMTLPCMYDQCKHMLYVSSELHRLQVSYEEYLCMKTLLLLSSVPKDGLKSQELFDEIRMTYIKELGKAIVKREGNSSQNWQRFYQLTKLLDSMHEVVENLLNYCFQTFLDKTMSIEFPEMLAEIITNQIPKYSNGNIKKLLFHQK
Chain of Androgen receptor (Homo sapiens) (P10275 whole entry, looked up): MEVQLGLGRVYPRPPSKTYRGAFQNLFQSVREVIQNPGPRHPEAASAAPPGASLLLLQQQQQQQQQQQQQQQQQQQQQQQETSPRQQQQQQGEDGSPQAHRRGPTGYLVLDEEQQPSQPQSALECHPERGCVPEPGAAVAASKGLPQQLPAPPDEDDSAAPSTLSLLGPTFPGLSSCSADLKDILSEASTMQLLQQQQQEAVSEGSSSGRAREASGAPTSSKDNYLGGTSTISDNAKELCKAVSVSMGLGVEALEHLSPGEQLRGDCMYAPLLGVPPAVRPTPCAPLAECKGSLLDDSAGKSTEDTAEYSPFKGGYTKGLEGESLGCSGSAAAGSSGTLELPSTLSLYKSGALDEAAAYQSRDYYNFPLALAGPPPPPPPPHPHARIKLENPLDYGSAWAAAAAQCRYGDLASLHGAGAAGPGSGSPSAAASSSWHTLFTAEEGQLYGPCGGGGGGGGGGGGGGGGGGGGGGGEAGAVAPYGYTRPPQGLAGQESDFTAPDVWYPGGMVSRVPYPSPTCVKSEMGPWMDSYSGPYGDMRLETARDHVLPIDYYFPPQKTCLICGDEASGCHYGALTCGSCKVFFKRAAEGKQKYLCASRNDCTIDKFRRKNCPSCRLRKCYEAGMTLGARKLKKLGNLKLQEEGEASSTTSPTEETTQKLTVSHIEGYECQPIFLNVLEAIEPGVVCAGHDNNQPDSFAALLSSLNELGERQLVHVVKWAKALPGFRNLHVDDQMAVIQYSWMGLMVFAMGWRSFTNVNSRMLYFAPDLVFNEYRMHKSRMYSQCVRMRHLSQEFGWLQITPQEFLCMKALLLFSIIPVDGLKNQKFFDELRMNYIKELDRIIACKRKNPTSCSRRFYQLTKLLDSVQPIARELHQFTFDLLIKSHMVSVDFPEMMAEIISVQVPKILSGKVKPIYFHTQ

Cc1cc(C)c(C(=O)O)c(C)c1
not listed: [15] | [16] | [17] | [18] | [19]
inactive: all other assays above

CCC(C)C(C)=O (stereo unspecified)
not listed: [6] | [10] | [15] | [16] | [17] | [18] | [19]
inactive: all other assays above

C=C(C)C1CC=C(C)C(=O)C1 (stereo unspecified)
not listed: [2] | [17] | [18] | [19]
inactive: all other assays above

Fc1ccccc1
not listed: [2] | [17] | [18] | [19]
inactive: all other assays above

OC[C@H]1O[C@@H](O[C@@H]2[C@@H](CO)O[C@](O)(CO)[C@H]2O)[C@H](O)[C@@H](O)[C@H]1O
not listed: [2] | [7] | [16]
inactive: all other assays above

CCCC(CC)c1ccccc1 (stereo unspecified)
not listed: [2] | [11] | [17] | [18] | [19]
inactive: all other assays above
